Experimental data as given in ChEMBL document CHEMBL4513216, “Probing the Open Global Health Chemical Diversity Library for Multistage-Active Starting Points for Next-Generation Antimalarials” (ACS Infect Dis, 2020).
The whole screen tested about 69,000 compounds, of which about 8,600 (12%) showed an effect of 50% or more. This excerpt belongs to a sample that is enriched for strong results.

Each compound was assayed on Plasmodium berghei (assay: Screen against P. berghei liver stage (PbLuc), transformed with Luciferase, at 10uM). Details: tested at 10 uM.
Assay type: functional, HepG2

| SMILES | INHIBITION [%] |
| --- | --- |
| O=C1[C@@H]2CN(C3CCOCC3)C[C@H]2CCN1CC1CC1 | 3.81 |
| COc1ccc(OCc2cc(C(=O)N3CCCCO3)n[nH]2)c(Cl)c1 | -9.42 |
| Cc1cnn(CC2CCN(CC(O)COc3ccc(F)cc3)CC2)c1 (configuration not stated) | 56.1 |
| O=C1CSCN1CC(=O)N1CCCC1c1nc2ccccc2s1 (configuration not stated) | 32.3 |
| O=C(CCn1nc(-c2cccs2)oc1=O)Nc1cccc(F)c1 | 31.9 |
| CN(Cc1cccc2ncccc12)C(=O)CCn1ccc(=O)[nH]c1=O | 30.9 |
| CCCc1nnc(N2CCC3(CC2)CC(=O)NC(=O)C3)o1 | -10.2 |
| Cc1nc(CNc2nc3c(s2)c(C)nn3C)cs1 | 40.8 |
| Cn1ncc(N2CCOC(CCNC(=O)CO)C2)cc1=O (configuration not stated) | 25.8 |
| Cc1ccc(C2CCCCCN2CCNS(C)(=O)=O)o1 (configuration not stated) | 39.4 |
| C[C@H]1C[C@@H]2CCN(C(=O)c3cccn3C)C[C@H]2O1 | 25 |
| Cc1nc(CN2CCCC2c2noc(C3CC3)n2)oc1C (configuration not stated) | 49.35 |
| C=Cc1ccc(C(=O)N2CCCC(Nc3ccc(OC)cc3)C2)cc1 (configuration not stated) | 73.5 |
| CSc1ncnc(NCc2cccs2)c1C#N | 10.6 |
| CC(C)CC(N)C1=NC(=C2N=CN=N2)NO1 (configuration not stated) | 37.7 |
| O=C(c1ccnnc1)N1CCC2(CC1)CCN(C(=O)c1cccnc1)C2 | 16.8 |
| Cc1csc(C(C)(C)NCC(=O)N(C)Cc2ccc(C)o2)n1 | 11.3 |
| CC1COCCN1Cc1nc(-c2ccc(Br)s2)no1 (configuration not stated) | -50.8 |
| Cc1cnc(Nc2cccc(C3CCCN3Cc3cn(C)nc3C)n2)s1 (configuration not stated) | 64.5 |
| Cc1ccc(C(=O)N2Cc3ccccc3C2)cc1N1CCNC1=O | 2.74 |
| CN(Cc1ccco1)[C@@H]1CN(Cc2ccncc2)C[C@@H]2CCCO[C@@H]21 | 23.5 |
| Cc1cccc2[nH]c(COCC(=O)N3CCCn4cncc4C3)nc12 | 22.7 |

| SMILES | INHIBITION [%] |
| --- | --- |
| Cc1ccc(-c2cc(CN(CC(N)=O)CC(C)C)on2)cc1 | 57.8 |
| Cc1cc(C(=O)N2CCN(c3nc4c(C)cccc4s3)CC2)no1 | 24.7 |
| Cc1cc(C)n(C2CCCN(C(=O)c3csc(C4CC4)n3)C2)n1 (configuration not stated) | 34.7 |
| CO[C@@H]1CCN(c2nnc(C)s2)C[C@@H]1Cc1ccccc1 | 37.8 |
| Cc1nc(C)n(CC2CCCN(CC(=O)Nc3nnc(C)s3)C2)n1 (configuration not stated) | 33.25 |
| Cc1ccc(N2CCN(C)c3ncccc3C2)nn1 | 48.2 |
| Cc1nc(CCNC(=O)N2CCC(Cc3cnn(C)c3)C2)cs1 (configuration not stated) | -4.74 |
| CCc1cccc(OC2CN(C(=O)[C@@H](N)CCSC)C2)c1 | 23.9 |
| FC(F)(F)CCc1ncnn1-c1ccc2c(c1)OCO2 | -147 |
| COc1ccc(CN2CCn3c(CO)nnc3C2)cc1CN1CCCC1 | 44.8 |
| CC(C)c1cc(C(=O)NCC2CCCN(c3ncccn3)C2)n(C)n1 (configuration not stated) | 70 |
| CN1CCNC(Cc2ccc(-c3ccncc3)cc2)C1=O (configuration not stated) | 22 |
| c1cnc(C2CCCN(Cc3ccsc3)C2)cn1 (configuration not stated) | 25.4 |
| O=C(Nc1cc[nH]n1)c1ccc(COCC(F)(F)F)cc1 | -17.8 |
| NC(=O)CCSCc1ccc(Br)c(F)c1 | 52.8 |
| Cc1ccc(CN2C[C@@H]3[C@@H](C(=O)NCC(C)C)CCS(=O)(=O)[C@@H]3C2)cc1 | -36.9 |
| CCc1nccn1CCC(=O)N1C[C@@H]2CC[C@H]1CN(C(=O)N(C)C)C2 | 50.2 |
| CS(=O)(=O)N[C@@H]1CCN(Cc2nccs2)[C@H]1Cc1ccncc1 | 30.5 |
| COc1ccc(C(C(=O)O)N2CCC(Cn3cccn3)CC2)c(OC)n1 (configuration not stated) | -40 |
| Cc1ccc2c(n1)N(CC(C)C)CCN(C(=O)Cc1ccccn1)C2 | 2.41 |
| CN(Cc1ccncc1)C1COC2(CCN(c3ncc(F)cn3)CC2)C1 (configuration not stated) | 37.8 |
| O=C(NCC1CC1)C1CCC2(CCN(C(=O)c3cccnc3)CC2)O1 (configuration not stated) | 6.27 |

| SMILES | INHIBITION [%] |
| --- | --- |
| CCCn1ncc(-c2ccnc(N[C@@H]3C[C@H]4CC[C@@H]3C4)n2)c1C | 49.9 |
| c1ccc(-c2cnc(CN3CCCC3Cn3cccn3)o2)cc1 (configuration not stated) | 40.9 |
| Cc1cc2nc(SCC(=O)N3CCOCC3)n(CCC(C)C)c(=O)c2[nH]1 | 45.8 |
| CCc1nc(Cn2c(=O)n(CC)c3ccccc32)no1 | 57.3 |
| CCc1cc(NC2CCC(O)CC2)n2nc(C)c(C)c2n1 (configuration not stated) | 25.1 |
| Cc1nc(C2CCCN(C(C)C)C2)sc1Br (configuration not stated) | 11.8 |
| COCCOCC(=O)Nc1ccc(C)cc1Br | -5.51 |
| Fc1ccc(CCC2CCCN(Cc3c[nH]cn3)C2)c(F)c1 (configuration not stated) | 71.2 |
| CN1CCCC1(CCCc1cccnc1)C(=O)NCc1nccn1C (configuration not stated) | 15.5 |
| Cc1cc(C)cc(CN2CCN(Cc3cc(C#N)n(C)c3)CC2=O)c1 | 11.8 |
| Cn1cc(N2CC3(CCN(Cc4nccs4)CC3)OCC2=O)cn1 | 26.3 |
| Cc1nn(C)cc1C(=O)N1CCCn2nc(CN3CC[C@H](F)C3)cc2C1 | 38.5 |
| Fc1ccc(C2CN(c3ncnc4[nH]ncc34)CCO2)cc1 (configuration not stated) | 40.8 |
| CN(C)C1COC2(CCN(Cc3ccc4c(c3)OCO4)CC2)C1 (configuration not stated) | -50.4 |
| Cc1ccnc(OC[C@@]23CCO[C@@H]2CCN(S(C)(=O)=O)C3)n1 | 57.1 |
| CC(C)Nc1cccc(CNC(=O)N2CCC[C@@H]2CO)c1 | 52.2 |
| O=c1cc(Cn2ccnc2)nc2n1CCCN(Cc1ccc(F)cc1)C2 | -3.52 |
| CC(C)n1nc(CN2CCOCC2)c2c1CN(C(=O)c1ccno1)C2 | 62.3 |
| CCc1ccc(CN2C[C@@H]3COC[C@H](NS(C)(=O)=O)[C@@H]3C2)o1 | -12.2 |
| Cc1cc2c(c(-c3cncc(C(=O)N4CCCC4)n3)c1)OC(CN)C2 (configuration not stated) | 57.3 |
| COc1ccc2c(c1)C1(CCN(Cc3ccncc3)CC1)N(C)CC2 | -9.67 |
| CN(C)C(=O)COCC1CN(Cc2ccsc2)Cc2nccn2C1 (configuration not stated) | 46.2 |

| SMILES | INHIBITION [%] |
| --- | --- |
| O=C(C1CC1)N1CCC2(COCc3cnc(NCc4ccco4)nc32)C1 (configuration not stated) | -3.33 |
| Cc1nn(C2CCS(=O)(=O)C2)c(O)c1Cc1ccc(Br)cc1 (configuration not stated) | 43.4 |
| COc1ccccc1[C@@H]1CN(Cc2csc(C(C)=O)c2)C[C@H]1C(=O)O | -82.7 |
| CCC[C@H]1CN(S(=O)(=O)c2c(C)noc2C)C[C@@H]1N | -28.9 |
| CC(C)c1nn(C)c(N(C)C)c1CNC1CCCCNC1=O (configuration not stated) | -4.13 |
| O=C(CC1CC1)NCc1cc(=O)n2c(n1)CN(Cc1ccoc1)CCC2 | 36.8 |
| O=C(CN1CCN(c2ccc3nncn3n2)CC1)NC1CCCC1 | -0.219 |
| O=C(CN1CCCC1Cn1cncn1)NCCOc1cccc(F)c1 (configuration not stated) | 20.1 |
| CCS(=O)(=O)NCCCn1ncc2c(C)cccc21 | 4.35 |
| CCOc1cc(CNC(C)c2sccc2C)ccn1 (configuration not stated) | 66.9 |
| CC(C)N1CCN(C)CC1c1nnc2ccc(C(=O)N3CCCC3)cn12 (configuration not stated) | 82.8 |
| CCc1cc(CNC(=O)NCC(c2ccco2)N2CCCC2)[nH]n1 (configuration not stated) | 36.6 |
| NCc1n[nH]c(-c2ccc(F)cc2)n1 | -19.7 |
| Cc1cccc2sc(NC(=O)CN3CCCC4(CC3)CNC(=O)O4)nc12 (configuration not stated) | 38.7 |
| Cc1cnc(C(=O)N2CCCC(n3cncn3)C2)cn1 (configuration not stated) | 41.5 |
| COc1ccc(NC(=O)CCN2CC=C(c3cnn(C)c3)CC2)cc1Cl | -37.2 |
| Cc1ccc(CNC(=O)NCc2ccco2)s1 | 10.7 |
| O=C(C1CN(CC2CCOCC2)CC12CCOCC2)N1CCOCC1 (configuration not stated) | 23.3 |
| Cc1cc(F)c(S(=O)(=O)Nc2ccn(CCCC#N)n2)cc1F | 30.5 |
| Nc1nc2c(c(NCc3ccc(C(=O)N4CCCC4)cc3)n1)CCCC2 | 63.8 |
| O=C(O)CCn1ccc2c(nnc3c(-c4ccc(F)cc4)cnn32)c1=O | 63.6 |
| CC(C)(N)C(=O)N1CCCC(c2cncc(Oc3cccnc3)n2)C1 (configuration not stated) | 41.2 |

| SMILES | INHIBITION [%] |
| --- | --- |
| Cn1ccnc1CNC(=O)c1ccnc(C2CCNCC2)c1 | -12.4 |
| CNc1[nH]nc(N)c1NC(=O)c1ccccc1 | 17.6 |
| Cc1cccc(N2CCN(c3ccn4c(=O)[nH]nc4n3)CC2)c1C | 65.8 |
| CNC(=O)CN1CCCC(Cc2ccccc2OC)C1 (configuration not stated) | 59 |
| Cc1ccccc1-c1cc(CC2(C(=O)O)CCOCC2)on1 | -21.4 |
| CCC(C)(CC(=O)OC)NCc1noc(C)n1 (configuration not stated) | -31.9 |
| CC(C)(C)c1cc(NC(=O)CN2CCCC2Cn2cccn2)on1 (configuration not stated) | 53 |
| CCOc1ncccc1CNC(=O)Nc1ccccc1 | 31.3 |
| CN1CC2(CCN(Cc3cccnc3)CC2)c2cc(F)ccc21 | -29.8 |
| CCCOc1ccccc1CN[C@@H]1CCC[C@H]1Cc1cc(C)no1 | 54.5 |
| O=C(c1ccc[nH]1)N1CC[C@@H](OCC2CC2)[C@@H]1Cc1cccnc1 | -68.6 |
| Cc1oc(-c2ccsc2)nc1CN1CC[C@@H]2CCCC[C@H]2C1 | 28.4 |
| Cc1ccc2c(c1)C(NC(=O)N(C)C)CC21CCN(C)CC1 (configuration not stated) | -24.1 |
| CN(C)S(=O)(=O)N1CCCC1c1cccc(-n2ccnc2)n1 (configuration not stated) | 33.7 |
| CNC(=O)[C@H]1C[C@@H]2CN(S(=O)(=O)c3ccc(OC)cc3)C[C@@H]2N1C | 46.6 |
| Cn1nc2c(cc1=O)CN(Cc1coc(-c3cccc(F)c3)n1)CC2 | 9.54 |
| CN(C)c1ccc(CNC(=O)c2ccc(Cl)cc2F)cc1 | 14.2 |
| CSCC(=O)N[C@H]1CC[C@H](Nc2nccc(-c3cccnc3)n2)C1 | 49.7 |
| CC(C)CN1CCCC1c1ccc(C(=O)Nc2ccc3[nH]nnc3c2)s1 (configuration not stated) | 51.1 |
